About 79,000 compounds went through this panel and 15% of them were active in at least one assay; those are over-represented in the sample as a whole. Calls of active or inactive are those of the source. No stated cut-off is given here; in the data, active means growth inhibition above about 70%; inactive means the rest.
assay: NCI Yeast Anticancer Drug Screen. Data for the sgs1 mgt1 strain (AID 161);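 further: 0% = growth of cultures given vehicle only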; conditions: S. cerevisiae sgs1 mgt1 strain, at 50.0 µM, active compounds read high
Summary of the method: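 Percent growth inhibition was derived by comparing compound-exposed mutant yeast with vehicle-exposed cultures. The strain carries alterations in DNA damage repair.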

SMILES | growth inhibition
OC(OC/C(I)=C(/I)COC(O)C(Cl)(Cl)Cl)C(Cl)(Cl)Cl (configuration not stated) | 94.8% (active)
COC(C)(C)[C@@H]1CCCN1C1=C(C)C(=O)OC1 | 78.5% (active)
COc1ccc(-c2nc(C)[nH]c(=O)c2Cc2c(O)ccc3ccccc23)cc1 | 97.8% (active)
C1CCC(CCNCCC2CCCCC2)CC1 | 99% (active)
CC1=C(C)C1[N+](=O)[O-] | 69% (inactive)
COc1ccc2c(c1)OC(c1ccccc1O)CC2=O (configuration not stated) | 72.1% (active)
CCN(CC)c1ccc(NC(CC(O)c2ccccc2)c2ccccc2)cc1 (configuration not stated) | -0.8% (inactive)
COc1cc(/C=C/C(=O)c2ccc3ccccc3c2)cc(OC)c1OC | 34.4% (inactive)
C=CC(=C)OC | 19.1% (inactive)
O=C1OC(=O)c2ccc([N+](=O)[O-])c3cccc1c23 | 76.4% (active)
CCCOC(=O)CSC#N | 98.2% (active)
CCCCN(CCCC)CCCCCCNc1cc(OC)cc2cccnc12 | 99% (active)
CN1C(Cl)=NS(=O)(=O)c2ccccc21 | -12.4% (inactive)
COc1cc(C(=O)CBr)c2ccc(Cl)cc2n1 | 94% (active)
CCCCCCCCCCCCCCCC(=O)N(CCCN(CC)CC)C(C)CCCN(CC)CC (configuration not stated) | 44.9% (inactive)
CC1(c2ccccc2)OC1C(=O)N(c1ccccc1)c1ccccc1 (configuration not stated) | 53.3% (inactive)
CCCCCCCNC1CCCc2cc(OC)ccc21 (configuration not stated) | 84.2% (active)
Cc1ccc(S(=O)(=O)NCCSCCSCCNS(=O)(=O)c2ccc(C)cc2)cc1 | 50.5% (inactive)
COc1ccc(C2C3CCCC(C(c4ccc(OC)cc4)N2C)C32NC(=O)NC2=O)cc1 (configuration not stated) | 97.8% (active)
CC(C)OC1=C(Cl)C(=O)c2c(cccc2[N+](=O)[O-])C1=O | 99.4% (active)
COC(=O)c1nnn(-c2ccc(Cl)cc2Cl)c1C(=O)c1ccc(Cl)c(Cl)c1 | 99% (active)
O=Cc1cc2c(s1)C(=O)c1sccc1C2=O | 89% (active)

assay: NCI Yeast Anticancer Drug Screen. Data for the cln2 rad14 strain (AID 165);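 further: 0% = growth equal to vehicle treated cultures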; conditions: S. cerevisiae cln2 rad14 strain, at 5.0 µM (retest, dose inferred, filed as 0.5), active compounds read high
Summary of the method: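 Readout is yeast growth inhibition versus vehicle-treated controls, using a strain with cln2 and rad14 alterations exposed to compound.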

SMILES | growth inhibition
O=C1c2ccccc2C(=O)c2sc(Nc3cc(Cl)ccc3Cl)nc21 | 52% (inactive)
OCC(c1ccccc1)c1ccccc1 | 2% (inactive)
CN(C)c1nc(=NCc2ccco2)ss1 | 13% (inactive)
C/C=C\C=N\NC(N)=S | 3% (inactive)
O=C(/C=N/O)c1c(-c2ccccc2)[nH]c(-c2ccccc2)c1-c1ccccc1 | 1% (inactive)
Cc1c2ccccc2c(CO)c2cc(F)c3ccccc3c12 | 87% (active)
O=C(O)Cc1cccc2c(=O)c3cccc([N+](=O)[O-])c3[nH]c12 | 28% (inactive)
Cc1ccc(SC2=C(N(C)C)C(=O)c3ccccc3C2=O)cc1 | 42% (inactive)
O=C1C(Cl)=C(Cl)C(=O)c2cc(Cl)c(Cl)cc21 | 86% (active)
CC1=C(C2CO2)C(=O)C(C)=C(C2CO2)C1=O (configuration not stated) | 59% (inactive)
CCc1cc(CC)c(-c2ccco2)c(COC(=O)NC)c1 | -7% (inactive)
COC(=O)C(=O)N(c1cc(C)ccc1C)c1cc(C)ccc1C | 6% (inactive)
COC1=CC(=O)c2c(O)c3c(c(O)c2C1=O)C=C(C)OC3O (configuration not stated) | 7% (inactive)
O=[N+]([O-])c1ccccc1NCCO | 2% (inactive)
CCCCCCCCCCCCCCCC[N+](C)(C)CC(=O)O | 2% (inactive)
S=C(SSSSC(=S)N1CCCCC1)N1CCCCC1 | 39% (inactive)
COC(O)C12OC3CO[Si](C(C)C)(C(C)C)O[Si](C(C)C)(C(C)C)OC3C1Oc1nc(=O)ccn12 (configuration not stated) | 1% (inactive)
O=C(O)c1ccccc1C(c1ccccc1)c1ccccc1 | 13% (inactive)
OC(OC/C(I)=C(/I)COC(O)C(Cl)(Cl)Cl)C(Cl)(Cl)Cl (configuration not stated) | -10% (inactive)
COC(C)(C)[C@@H]1CCCN1C1=C(C)C(=O)OC1 | 43% (inactive)

SMILES | growth inhibition
COc1ccc(-c2nc(C)[nH]c(=O)c2Cc2c(O)ccc3ccccc23)cc1 | 4% (inactive)
C1CCC(CCNCCC2CCCCC2)CC1 | -15% (inactive)
CC1=C(C)C1[N+](=O)[O-] | 25% (inactive)
COc1ccc2c(c1)OC(c1ccccc1O)CC2=O (configuration not stated) | -14% (inactive)
CCN(CC)c1ccc(NC(CC(O)c2ccccc2)c2ccccc2)cc1 (configuration not stated) | -5% (inactive)
COc1cc(/C=C/C(=O)c2ccc3ccccc3c2)cc(OC)c1OC | 22% (inactive)
C=CC(=C)OC | 1% (inactive)
O=C1OC(=O)c2ccc([N+](=O)[O-])c3cccc1c23 | 3% (inactive)
CCCOC(=O)CSC#N | 28% (inactive)
CCCCN(CCCC)CCCCCCNc1cc(OC)cc2cccnc12 | 5% (inactive)
CN1C(Cl)=NS(=O)(=O)c2ccccc21 | 20% (inactive)
COc1cc(C(=O)CBr)c2ccc(Cl)cc2n1 | 59% (inactive)
CCCCCCCCCCCCCCCC(=O)N(CCCN(CC)CC)C(C)CCCN(CC)CC (configuration not stated) | 36% (inactive)
CC1(c2ccccc2)OC1C(=O)N(c1ccccc1)c1ccccc1 (configuration not stated) | 15% (inactive)
CCCCCCCNC1CCCc2cc(OC)ccc21 (configuration not stated) | 28% (inactive)
Cc1ccc(S(=O)(=O)NCCSCCSCCNS(=O)(=O)c2ccc(C)cc2)cc1 | -3% (inactive)
COc1ccc(C2C3CCCC(C(c4ccc(OC)cc4)N2C)C32NC(=O)NC2=O)cc1 (configuration not stated) | 2% (inactive)
CC(C)OC1=C(Cl)C(=O)c2c(cccc2[N+](=O)[O-])C1=O | 19% (inactive)
COC(=O)c1nnn(-c2ccc(Cl)cc2Cl)c1C(=O)c1ccc(Cl)c(Cl)c1 | 11% (inactive)
O=Cc1cc2c(s1)C(=O)c1sccc1C2=O | 52% (inactive)
